# Screening data: PubChem BioAssay, several laboratories
# Beta2AR agonist – human beta-2 adrenergic receptor agonism by FAP; P07550; Am2.2-beta2AR cells, FAP receptor internalization, flow cytometry; response, % (no concentration beside the values); 340,000 compounds, 0.43% hits; AID 504454;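 active = response above a set limit, near 3 SD of response in nonfluorescent compounds, cut at about 42% in these data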
# Target sequence (P07550 whole entry, looked up): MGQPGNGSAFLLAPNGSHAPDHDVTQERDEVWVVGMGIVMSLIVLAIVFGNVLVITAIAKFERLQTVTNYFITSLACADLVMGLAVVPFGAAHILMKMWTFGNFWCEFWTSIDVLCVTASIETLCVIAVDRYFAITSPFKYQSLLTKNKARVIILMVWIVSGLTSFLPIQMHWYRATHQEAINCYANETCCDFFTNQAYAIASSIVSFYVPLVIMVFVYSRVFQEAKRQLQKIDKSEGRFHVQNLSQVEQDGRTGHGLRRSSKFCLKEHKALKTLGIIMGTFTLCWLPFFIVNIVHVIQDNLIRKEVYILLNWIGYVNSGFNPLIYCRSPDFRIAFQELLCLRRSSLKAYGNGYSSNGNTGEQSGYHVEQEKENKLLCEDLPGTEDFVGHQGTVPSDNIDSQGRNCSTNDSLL
# tim10-1 inh – inhibits growth of tim10-1 mutant yeast; S. cerevisiae tim10-1 ts strain growth, BacTiter-Glo, 24 h; inhibition, % at 20 µM; 330,000 compounds, 2.2% hits;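 active = inhibition of at least 40%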;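 also: mutant grown at 25 °C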
# PfHsp90 set2 – growth inhibition of yeast expressing Plasmodium Hsp90; S. cerevisiae expressing PfHsp90, BacTiter-Glo ATP, 48 h; yeast lacking PDR1 and PDR3 efflux regulators; inhibition, % at 9.4 µM; 310,000 compounds, 0.32% hits; AID 504621;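 active = every replicate shows inhibition above about 80%, whatever the replicate mean, limit read from the data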
# TIM10 inh – growth inhibitors of TIM10 yeast strain; S. cerevisiae TIM10 strain growth, BacTiter-Glo luminescence, 24 h; inhibition, % at 10 µM; 330,000 compounds, 1.4% hits; AID 463195;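 active = inhibition of 40% or more at the single tested concentration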;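 also: wild-type TIM10 isogenic control strain grown at permissive 25 °C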
# tim23-1 inh – growth inhibitors of tim23-1 mutant yeast. 330,000 compounds, 1.3% hits. inhibition, % at 20 µM. AID 463212. S. cerevisiae tim23-1 growth, BacTiter-Glo luminescence, 24 h;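 active = growth inhibition of the mutant yeast at or above 50%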;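 also: temperature-sensitive mutant grown at 25 °C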
# B2AR ag CP1 – human beta-2 adrenergic receptor agonism, cherry pick; shares compounds with Beta2AR agonist; Am2.2-beta2AR cells, FAP surface receptor, flow cytometry; active compounds read low; percent response (surface receptor), % at 10 µM; 1,100 compounds, 25% hits; AID 540358;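 active = surface receptor percent response at or below 58%, roughly 3 SD from nonfluorescent compounds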
# B2AR FAP counter – fluorescence artifact in beta-2AR agonist FAP counterscreen | shares compounds with Beta2AR agonist | Am2.2 cells, FAP fluorogen flow cytometry; active compounds read low | calls only at 10 µM | 1,100 tested, under 10 active | AID 588765;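 active = percent response below a set limit in fluorescence channel 1 and below 50% in channel 8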
# Hits are given with their value; . = inactive; / = no result given. Only some compounds are listed: those with a hit (about 3.8% of all), similar ones and a draw of the others.
SMILES,Beta2AR agonist,tim10-1 inh,PfHsp90 set2,TIM10 inh,tim23-1 inh,B2AR ag CP1,B2AR FAP counter
Cc1cccc(OCCn2c(=S)[nH]c3ccccc32)c1,.,.,.,.,.,/,/
Cc1nc2sc3c(NCc4ccco4)ncnc3c2c2c1COC(C)(C)C2,.,.,.,.,.,/,/
COc1ccc(OC)c(C(=O)NC(CC(N)=O)c2ccc(N3CCN(c4ccccn4)CC3)c([N+](=O)[O-])c2)c1 (centres undefined),.,.,.,.,.,.,.
CC(C)Cc1nc(N2CCN(C(=O)C(C)C)CC2)c(C#N)c2c1CCC2,.,.,.,.,.,/,/
O=C1NC(=O)C(=Cc2ccccc2[N+](=O)[O-])S1,.,/,.,/,/,/,/
Cc1cc(C)cc(C(=O)NC(CC(N)=O)c2ccc(N3CCN(c4ccccn4)CC3)c([N+](=O)[O-])c2)c1 (centres undefined),68,.,.,.,.,18,.
Cc1ccc(OCC(=O)Nc2ccc(-c3nc4ncccc4o3)cc2)c(C)c1,116,.,.,.,.,16,.
CCOC(=O)CC1(C)NC(C(=O)O)C(C)(C)S1 (centres undefined),.,/,.,/,/,/,/
COc1ccc(CC(=O)O/N=C(\N)Cc2ccc(OC)c(OC)c2)cc1,.,.,.,.,.,/,/
CCCNC(C)C(=O)Nc1ccccc1C (centres undefined),.,.,.,.,.,.,.
Cc1ccc(S(=O)(=O)N2CCCC2C(=O)NCCc2ccccc2)cc1 (centres undefined),.,.,.,.,.,/,/
COCCCNc1ncnc2c1sc1nc(-c3ccco3)c3c(c12)CC(C)(C)OC3,99,.,.,.,.,20,.
Cc1cc(OCC(=O)Nc2cc(-c3nn4c(C)nnc4s3)ccc2C)ccc1Cl,79,.,.,.,.,.,.
Cc1ccc(S(=O)(=O)N2CCCC2C(=O)NCCc2nc3ccccc3[nH]2)cc1 (centres undefined),50,.,.,.,.,.,.
CC(C)Oc1ccc(C(CCNCc2ccc(O)cc2)c2ccccc2)cc1 (centres undefined),.,.,.,.,.,.,.
COc1ccc(-n2nc(C(=O)NCC(=O)N3CCCC3)c3ccccc3c2=O)cc1Cl,.,.,.,.,.,/,/
CCc1ccccc1NC(=O)CSc1nnc(Cn2nnc3ccccc32)n1C,.,.,.,.,.,/,/
CCCCOc1cccc(C(=O)Nc2ccc(NC(=O)c3cccs3)cc2)c1,79,.,.,.,.,21,.
O=C(Cc1ccccc1)NC1(Cc2ccc(O)cc2)CCCCC1,57,.,.,.,.,47,.
O=C(O)c1cc(O)ccc1NC(=O)c1cccc2ccccc12,69,.,.,.,.,.,.
CCN(CC)c1ccc([C@H]2[C@@H]3CCCC[C@]3(O)CCN2CC(=O)NCc2ccco2)cc1,.,.,.,.,.,.,.
Cc1ccc(OCc2cc(C(=O)NC3CCc4ccccc43)no2)cn1 (centres undefined),.,.,.,.,.,.,.
CCCCN(c1ccccc1)S(=O)(=O)c1cccc(C(=O)Nc2c(C)n(C)n(-c3ccccc3)c2=O)c1,.,/,.,/,/,/,/
O=C(CCNC(=O)C1CCN(S(=O)(=O)c2ccccc2)CC1)Nc1ccccc1,48,.,.,.,.,.,.
CCOc1cc(CNc2ccc3c(c2)OCCO3)cc(Br)c1OC,46,.,.,.,.,.,.
SMILES,Beta2AR agonist,tim10-1 inh,PfHsp90 set2,TIM10 inh,tim23-1 inh,B2AR ag CP1,B2AR FAP counter
CN(Cc1cccs1)c1nc(-c2cccnc2)nc2ccccc12,103,.,.,.,.,2.7,.
CCOC(=O)C1=C(C)NC(C)=C(C(=O)OC)C1c1cccc([N+](=O)[O-])c1 (centres undefined),.,.,.,.,.,/,/
O=C(Nc1ccc2nc(SCc3ccc(Cl)cc3)sc2c1)c1ccccc1C(=O)N1CCOCC1,107,.,.,.,.,17,.
CCN(CC)S(=O)(=O)c1cc(C(=O)Nc2cc(Cl)ccc2N2CCN(C)CC2)ccc1Cl,74,.,.,.,.,20,.
CN(C)CC/C=C1\c2ccccc2Sc2ccc(Cl)cc21,53,.,.,.,.,.,.
CSc1nc(SCCO)c2sc3nc(-c4ccco4)c4c(c3c2n1)CC(C)(C)OC4,100,/,/,/,/,6.5,.
OC(CNCc1cccc(Br)c1)c1ccccc1 (centres undefined),.,.,.,.,.,.,.
COc1ccc(C(CCNCc2ccc(N(C)C)cc2)c2ccccc2)cc1 (centres undefined),.,.,.,.,.,.,.
COc1cc(C(=O)NCCC2=CCCCC2)cc(OC)c1OC,.,.,.,.,.,/,/
Cc1ccc(OCc2cc(C(=O)NCc3cc(F)ccc3C)no2)cn1,.,.,.,.,.,.,.
COc1ccccc1NC(=O)C(C)OC(=O)CCCOc1ccccc1 (centres undefined),.,.,.,.,.,/,/
CCOC(=O)NC1(NC(C)C)Oc2ccccc2O1,.,.,.,.,.,/,/
Cc1ccc(C(=O)Nc2ccc(O)cc2C(=O)O)cc1C,.,.,.,.,.,.,.
COc1ccccc1C(=O)NNC(=O)c1ccc(C)cc1,.,.,.,.,.,/,/
COc1nc(NCCO)nc(Nc2ccccc2F)n1,.,.,.,.,.,/,/
O=C(Cc1ccccc1)N/N=C/c1ccc([N+](=O)[O-])s1,.,.,.,.,.,/,/
COc1ccc(CC(=O)Nc2ccc(-c3cn4ccccc4n3)cc2)cc1,93,.,.,.,.,19,.
COc1cccc(C(Nc2ccccn2)c2c(NC(=O)c3ccco3)sc(C)c2C)c1 (centres undefined),.,.,.,.,.,/,/
CCCCC1(CO)C(=O)N(c2ccccc2)N(c2ccccc2)C1=O,.,.,.,.,.,/,/
CC(C)c1nc2oc3c(NCCO)ncnc3c2c2c1COC(C)(C)C2,.,.,.,.,.,.,.
Nc1ncn(C23CC4CC(CC(C4)C2)C3)n1,.,.,.,.,.,/,/
CCOC(=O)c1[nH]c(=S)n(Cc2ccccc2)c1C(=O)OCC,43,/,.,/,/,.,.
CC1(C)CC(=O)c2c(O)cc(OCC(=O)N3CCN(c4ccc(F)cc4)CC3)cc2O1,.,.,.,.,.,/,/
COc1ccccc1C(=O)Nc1ccc2oc(-c3ccc(F)cc3)nc2c1,.,.,.,.,.,.,.
O=C(N/N=C/c1cc([N+](=O)[O-])ccc1Cl)c1cc(-c2ccccc2)nc2ccccc12,.,.,.,.,.,/,/
CC1CCC(NC(=O)CCS(=O)(=O)c2ccc3c(c2)CCN3C(=O)C2CC2)CC1 (centres undefined),105,.,.,.,.,18,.
